The values that follow come from PubChem BioAssay (NCI).

Assay [1] in a line: NCI Yeast Anticancer Drug Screen. Data for the rad50 strain (AID 155).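 Also: 0% = growth of vehicle-only cultures of the same strain.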 The conditions noted are these: S. cerevisiae rad50 strain growth inhibition, stronger effect = higher value. Put shortly: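 A DNA repair-deficient yeast mutant serves as the test organism; compound-induced growth inhibition is calculated against vehicle-treated cells.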
A short description of assay [2]: NCI Yeast Anticancer Drug Screen. Data for the mec2-1 strain (AID 157). The conditions noted are these: S. cerevisiae mec2-1 strain, stronger effect = higher value. Put shortly: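 Compounds were applied to mec2-1 yeast cells. Their growth was then compared with that of vehicle-treated cultures to give growth inhibition.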
Assay [3] in a line: NCI Yeast Anticancer Drug Screen. Data for the sgs1 mgt1 strain (AID 161).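 Also: 0% = growth of cultures given vehicle only.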 The conditions noted are these: S. cerevisiae sgs1 mgt1 strain, stronger effect = higher value. Put shortly: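 Percent growth inhibition was derived by comparing compound-exposed mutant yeast with vehicle-exposed cultures. The strain carries alterations in DNA damage repair.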
Assay [4] in a line: NCI Yeast Anticancer Drug Screen. Data for the cln2 rad14 strain (AID 165).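 Also: 0% = growth equal to vehicle treated cultures.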 The conditions noted are these: S. cerevisiae cln2 rad14 strain, stronger effect = higher value. In short, it runs like this: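 Strain: cln2 rad14 yeast, altered in cell cycle control and DNA damage repair. Read-out: growth inhibition vs vehicle.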
Assay [5] can be described thus: NCI Yeast Anticancer Drug Screen. Data for the bub3 strain (AID 167). The conditions noted are these: S. cerevisiae bub3 mutant strain, stronger effect = higher value. In short, it runs like this: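 Inhibition values come from growth of compound-treated mutant yeast normalised to vehicle-treated controls.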
Assay [6] in a line: NCI Yeast Anticancer Drug Screen. Data for the mlh1 rad18 strain (AID 175). The conditions noted are these: S. cerevisiae mlh1 rad18 strain growth inhibition, stronger effect = higher value. In short, it runs like this: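 A repair-deficient yeast strain is exposed to test compound, and growth is scored relative to vehicle-treated controls.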
[7] abbreviates: at 5.0 µM (retest, dose inferred, filed as 0.5).
Setting [8] is: at 50.0 µM (retest, dose inferred, filed as 5.0).

This is part of a sample that, as a whole, favours compounds with a hit. Of some 79,000 tested, about 15% had one in any assay. Values without a mark were called inactive. Calls of active or inactive are those of the source. Rule as the data show it: active = growth inhibition above about 70%; inactive = the rest.

Turning to `CC(=O)OC1COC(N2C(=O)C(=O)c3cc(Br)ccc32)C(OC(C)=O)C1OC(C)=O` (stereo not given), the growth inhibition is -11% in assay [1] (setting [7]); 20% in assay [1] (setting [8]); 50.7% in assay [1] (at 50.0 µM); 1% in assay [2] (setting [7]); 7% in assay [2] (setting [8]); -12.3% in assay [2] (at 50.0 µM). Further, the growth inhibition in assay [3] (setting [7]) is -16%; in assay [3] (setting [8]) it was 0%; in assay [3] (at 50.0 µM), 2.9%; in assay [4] (setting [7]) it was -37%; in assay [4] (setting [8]), -4%; in assay [4] (at 50.0 µM) it was 19.1%. Moreover, the growth inhibition in assay [5] (setting [7]) is -13%; in assay [5] (setting [8]), 23%; in assay [5] (at 50.0 µM), 25.4%; in assay [6] (setting [7]) it was -2%; in assay [6] (setting [8]) it was 14%; in assay [6] (at 50.0 µM) it was 12.9%.

As for `CCOC(=O)C(=Cc1ccccc1Br)C(=O)OCC`, the growth inhibition in assay [1] (setting [7]) is 16%; in assay [1] (setting [8]) it was 92% (active); in assay [1] (at 50.0 µM) it was 78.5% (active); in assay [2] (setting [7]), 33%; in assay [2] (setting [8]) it was 94% (active); in assay [2] (at 50.0 µM) it was 92.5% (active). For the same compound, the growth inhibition in assay [3] (setting [7]) was 20%; in assay [3] (setting [8]), -18%; in assay [3] (at 50.0 µM), 96.5% (active); in assay [4] (setting [7]), 17%; in assay [4] (setting [8]) it was 93% (active); in assay [4] (at 50.0 µM), 67.8%. The growth inhibition in assay [5] (setting [7]) is 26%; in assay [5] (setting [8]), 96% (active); in assay [5] (at 50.0 µM), 95.7% (active); in assay [6] (setting [7]), 14%; in assay [6] (setting [8]) it was 97% (active); in assay [6] (at 50.0 µM), 96.2% (active).

For `COc1ccc(C2=C(Cl)C(=O)N(c3ccc(Cl)cc3)C(=O)C2(Cl)Cl)cc1`, the growth inhibition in assay [1] (setting [7]) is 12%; in assay [1] (setting [8]), 95% (active); in assay [1] (at 50.0 µM), 93.2% (active); in assay [2] (setting [7]) it was 3%; in assay [2] (setting [8]) it was 97% (active); in assay [2] (at 50.0 µM), 98.2% (active). The growth inhibition was 13% in assay [3] (setting [7]); 96% (active) in assay [3] (setting [8]); 97.1% (active) in assay [3] (at 50.0 µM); -10% in assay [4] (setting [7]); 91% (active) in assay [4] (setting [8]); 63% in assay [4] (at 50.0 µM). Further, the growth inhibition in assay [5] (setting [7]) was -3%; in assay [5] (setting [8]), 95% (active); in assay [5] (at 50.0 µM) it was 93.2% (active); in assay [6] (setting [7]), 9%; in assay [6] (setting [8]) it was 94% (active); in assay [6] (at 50.0 µM) it was 96% (active).

`Cc1ccc(S(=O)(=O)N/N=C/c2cc(I)cc([N+](=O)[O-])c2O)cc1`: the growth inhibition in assay [1] (setting [7]) was 17%; in assay [1] (setting [8]), 91% (active); in assay [1] (at 50.0 µM), 89.3% (active); in assay [2] (setting [7]), 13%; in assay [2] (setting [8]) it was 92% (active); in assay [2] (at 50.0 µM), 95.8% (active). Also, the growth inhibition is 23% in assay [3] (setting [7]); 93% (active) in assay [3] (setting [8]); 97.7% (active) in assay [3] (at 50.0 µM); 9% in assay [4] (setting [7]); 94% (active) in assay [4] (setting [8]); 91.3% (active) in assay [4] (at 50.0 µM). Besides, the growth inhibition in assay [5] (setting [7]) was 8%; in assay [5] (setting [8]) it was 97% (active); in assay [5] (at 50.0 µM) it was 88.8% (active); in assay [6] (setting [7]) it was 21%; in assay [6] (setting [8]), 94% (active); in assay [6] (at 50.0 µM), 96.5% (active).

Regarding `CC(C)OC(=O)c1ccc(NC(=O)CCl)cc1`, the growth inhibition in assay [1] (setting [7]) is 0%; in assay [1] (setting [8]), -1%; in assay [1] (at 50.0 µM) it was 66.7%; in assay [2] (setting [7]), -1%; in assay [2] (setting [8]) it was 5%; in assay [2] (at 50.0 µM), 59.8%. In addition, the growth inhibition is 3% in assay [3] (setting [7]); -8% in assay [3] (setting [8]); 79.1% (active) in assay [3] (at 50.0 µM); -1% in assay [4] (setting [7]); 5% in assay [4] (setting [8]); 31.9% in assay [4] (at 50.0 µM). The growth inhibition in assay [5] (setting [7]) was -4%; in assay [5] (setting [8]), -2%; in assay [5] (at 50.0 µM), 61%; in assay [6] (setting [7]) it was -5%; in assay [6] (setting [8]), 6%; in assay [6] (at 50.0 µM) it was 76.2% (active).

Consider `CCCCCC(CN(C)C)C(O)/C=C\c1ccccc1` (stereo not given), for which the growth inhibition in assay [1] (setting [7]) is 0%; in assay [1] (setting [8]) it was -8%; in assay [1] (at 50.0 µM), 74.7% (active); in assay [2] (setting [7]), -1%; in assay [2] (setting [8]) it was -4%; in assay [2] (at 50.0 µM), 48.6%. The growth inhibition in assay [3] (setting [7]) was -10%; in assay [3] (setting [8]) it was -22%; in assay [3] (at 50.0 µM) it was 72.1% (active); in assay [4] (setting [7]), -1%; in assay [4] (setting [8]) it was -6%; in assay [4] (at 50.0 µM), 4.9%. Besides, the growth inhibition was -2% in assay [5] (setting [7]); -10% in assay [5] (setting [8]); 1.6% in assay [5] (at 50.0 µM); 8% in assay [6] (setting [7]); -9% in assay [6] (setting [8]); 68.5% in assay [6] (at 50.0 µM).

On to `COc1ccc(C)c2nc3ccccc3nc12`, for which the growth inhibition in assay [1] (setting [7]) was -119%; in assay [1] (setting [8]) it was 86% (active); in assay [1] (at 50.0 µM), 97% (active); in assay [2] (setting [7]), -42%; in assay [2] (setting [8]), 24%; in assay [2] (at 50.0 µM), 74.5% (active). Moreover, the growth inhibition in assay [3] (setting [7]) was -64%; in assay [3] (setting [8]), 51%; in assay [3] (at 50.0 µM), 38.7%; in assay [4] (setting [7]), -49%; in assay [4] (setting [8]), 37%; in assay [4] (at 50.0 µM), 56.2%. Moreover, the growth inhibition in assay [5] (setting [7]) is -58%; in assay [5] (setting [8]), 31%; in assay [5] (at 50.0 µM) it was 91.9% (active); in assay [6] (setting [7]), -110%; in assay [6] (setting [8]) it was 67%; in assay [6] (at 50.0 µM), 87.7% (active).

With `O=[N+]([O-])c1ccc(SCc2ccccc2)c2nonc12`, the growth inhibition in assay [1] (setting [7]) is 13%; in assay [1] (setting [8]) it was 63%; in assay [1] (at 50.0 µM) it was 86.8% (active); in assay [2] (setting [7]) it was 12%; in assay [2] (setting [8]), 99% (active); in assay [2] (at 50.0 µM), 89.5% (active). Further, the growth inhibition was 14% in assay [3] (setting [7]); 87% (active) in assay [3] (setting [8]); 88% (active) in assay [3] (at 50.0 µM); 13% in assay [4] (setting [7]); 77% (active) in assay [4] (setting [8]); 88.9% (active) in assay [4] (at 50.0 µM). For the same compound, the growth inhibition was 11% in assay [5] (setting [7]); 97% (active) in assay [5] (setting [8]); 88.7% (active) in assay [5] (at 50.0 µM); 22% in assay [6] (setting [7]); 81% (active) in assay [6] (setting [8]); 86% (active) in assay [6] (at 50.0 µM).

For the compound `CCOC(C)(OCC)C(N)c1ccccc1` (stereo not given), the growth inhibition in assay [1] (setting [7]) was -15%; in assay [1] (setting [8]), -12%; in assay [1] (at 50.0 µM), 14.3%; in assay [2] (setting [7]), 10%; in assay [2] (setting [8]), -17%; in assay [2] (at 50.0 µM), 19.4%. Also, the growth inhibition in assay [3] (setting [7]) is 6%; in assay [3] (setting [8]) it was 9%; in assay [3] (at 50.0 µM) it was -0.2%; in assay [4] (setting [7]) it was -1%; in assay [4] (setting [8]) it was 5%; in assay [4] (at 50.0 µM), -5.65%. Moreover, the growth inhibition in assay [5] (setting [7]) is 6%; in assay [5] (setting [8]) it was 9%; in assay [5] (at 50.0 µM), -6.9%; in assay [6] (setting [7]), 2%; in assay [6] (setting [8]), 9%; in assay [6] (at 50.0 µM), 1.05%.

With `O=[N+]([O-])c1ccc(NNS(=O)(=O)c2ccccc2)c([N+](=O)[O-])c1`, the growth inhibition was 3% in assay [1] (setting [7]); -7% in assay [1] (setting [8]); 5.85% in assay [1] (at 50.0 µM); -13% in assay [2] (setting [7]); -4% in assay [2] (setting [8]); 16.3% in assay [2] (at 50.0 µM). In addition, the growth inhibition in assay [3] (setting [7]) was -3%; in assay [3] (setting [8]), 13%; in assay [3] (at 50.0 µM), 10.3%; in assay [4] (setting [7]), -33%; in assay [4] (setting [8]), -17%; in assay [4] (at 50.0 µM), -18.2%. Moreover, the growth inhibition in assay [5] (setting [7]) was 4%; in assay [5] (setting [8]), 13%; in assay [5] (at 50.0 µM), -2%; in assay [6] (setting [7]), 0%; in assay [6] (setting [8]), 16%; in assay [6] (at 50.0 µM), 13.8%.
